eIF4E 4G PPI: eIF4E–eIF4G protein interaction inhibitors, primary screen, biochemical, uHTS, TR-FRET, eIF4GI fragment. Eukaryotic translation initiation factor 4E (Mus musculus) + Eukaryotic translation …. TR-FRET eIF4E-eIF4GI(517-606) binding, 2 h. inhibition, % at 21.7 µM. hit rate 0.37% among 220,000. AID 782, 2007;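 active = inhibition above about 30%, limit read from the data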;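 note: 0% = full FRET control wells and 100% = background wells lacking eIF4GI fragment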
eIF4H inh: human eIF4H binding inhibitors, primary screen, translation initiation inhibitor project, biochemical, uHTS, fluorescence polarization; Eukaryotic translation initiation factor 4H (Homo sapiens), Q15056; eIF4H fluorescence polarization binding assay; inhibition, % at 35 µM; hit rate 0.94% among 290,000; AID 2012, 2009;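 note: calls also rest on retests at 20 µM and on dose response follow-up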
MLLE-PAM2 inh: inhibitors of PABP1 MLLE–PAM2 peptide binding, primary screen, biochemical, fluorescence polarization, FITC-PAM2, GST-MLLE; Polyadenylate-binding protein 1 (Homo sapiens), P11940; inhibition, % at 20 µM; hit rate 0.36% among 360,000; AID 588489, 2011; in the data active = inhibition above about 35%, passing the limit was not always enough;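 note: plate controls were DMSO wells with GST-MLLE for no effect and wells lacking GST-MLLE protein for full effect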
PABP FP inh: PABP poly(A) RNA binding inhibitors, primary screen, biochemical, fluorescence polarization, uHTS; calls only at 35 µM; hit rate 1% among 290,000;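 note: calls also rest on retests at 20 µM and on dose response follow-up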
EBV gp42 inh: Epstein-Barr virus gp42 inhibitors, primary screen, biochemical, uHTS, fluorescence polarization | Glycoprotein 42 (Epstein-Barr virus (strain AG876)), Q1HVG2 | Fluorescence polarization binding assay, mP read-out | inhibition, % (tested at 21.74 µM) | hit rate 0.42% among 220,000 | AID 1085, 2008; in the data active = inhibition above about 50%
Target sequence (Q1HVG2 whole entry, looked up): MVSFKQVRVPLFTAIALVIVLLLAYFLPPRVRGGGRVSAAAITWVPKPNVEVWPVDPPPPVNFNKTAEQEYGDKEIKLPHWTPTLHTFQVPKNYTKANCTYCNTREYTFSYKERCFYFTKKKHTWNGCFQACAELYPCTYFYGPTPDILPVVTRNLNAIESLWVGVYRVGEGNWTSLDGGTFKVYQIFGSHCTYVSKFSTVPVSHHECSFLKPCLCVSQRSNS
* = called active by the depositor; i = inactive; ? = inconclusive; . = not tested or not shown; + = active, no number. Shown are actives, neighbours in structure and some others; about 1.7% of the full set was active somewhere. Unless noted, the rule behind the calls is not given here.

SMILES	eIF4E 4G PPI	eIF4H inh	MLLE-PAM2 inh	PABP FP inh	EBV gp42 inh
COC(=O)C1=C(c2ccc(F)cc2OCc2ccccc2)C[C@@H]2CC[C@H]1N2C(=O)NCCCOC(C)C	.	.	6	.	.
Cc1ccsc1C(=O)C1CCCN(Cc2cccn2-c2ccccn2)C1 (configuration not stated)	1	-6	-3	i	1
COc1ccc2c(c1)NP(=S)(Oc1ccccc1)N2 (configuration not stated)	4	89*	32	+	9
CCC1(CC)COP(=O)(OCC(Cl)CCl)OC1 (configuration not stated)	.	.	5	.	.
Cn1c(O)c(C=Nc2ccccc2Sc2ccccc2)c(=O)n(C)c1=O	2	87	2	+	9
CCC(=NCc1cccnc1)c1c(O)n(-c2ccccc2)c(=O)[nH]c1=O	32*	0	9	i	-16
O=[N+]([O-])c1ccc(N2CCCCCC2)c2nonc12	.	?	i	?	.
CCN1C(=O)NC(=O)/C(=C\c2ccc(N3CCOCC3)cc2OC)C1=O	-1	?	.	+	-2
COC(=O)[C@]12OC[C@]34C([C@@H](O)[C@@H]1O)[C@]1(C)CC(=O)C(O)=C(C)[C@@H]1C[C@H]3OC(=O)[C@H](O)[C@@H]24 (some centres not stated)	-3	-8	6	i	-5
O=C1NC(=O)N(Cc2ccco2)C(=O)/C1=C/c1cccn1CCOc1ccccc1Cl	0	?	-29	+	-31
CCOC(=O)C1SC2(C(F)(F)F)CC1(O)c1c(C)cc(C)nc1O2 (configuration not stated)	0	-7	60*	i	7
CC(=O)Nc1ccc(CC(=O)N2CCN(Cc3ccccc3)CC2)cc1	.	82*	2	+	.
Cc1ccc(Sc2ccc(C=C3C(=O)N(C)C(=O)N(C)C3=O)o2)cc1	-1	?	21	+	-6
Nc1ccc(Sc2ccc(N)cc2)cc1	.	.	6	.	.
O=C1c2ccccc2-c2cccc3cccc1c23	.	.	55*	.	.
O=C(O)Cn1cc(/C=C2\C(=O)NC(=O)N(Cc3ccco3)C2=O)c2ccccc21	3	?	-27	+	-37
COc1ccc(C=C2C(=O)NC(=S)NC2=O)cc1	.	.	19	.	.
C[C@]12CCC3C(CC[C@H]4C[C@H](O)CC[C@]34C)C1C[C@@H](O)[C@H]2O (some centres not stated)	.	.	-1	.	.
C[C@H](CO)N1C[C@H](C)[C@H](CN(C)C(=O)Oc2ccccc2)OCc2cnnn2CCCC1=O	.	.	-5	.	.
Cc1ccc(OP(=O)(NC(C)c2ccccc2)Oc2ccc(C)cc2)cc1 (configuration not stated)	-5	-4	12	i	-7
CCC(C)N1Cc2ccccc2C1=N (configuration not stated)	-13	-7	-13	i	1
CCCCN1C(=O)/C(=C/C=C/c2ccco2)C(=O)NC1=S	17	72*	-92	+	-84
Cc1cc(C)c(-n2c(O)c(/C=N/NC(=O)c3ccncc3)c(=O)[nH]c2=O)c(C)c1	7	57*	-24	+	8
COP(=S)(OC)Oc1ccc(Sc2ccc(OP(=S)(OC)OC)cc2)cc1	.	.	36*	.	.
O=c1[nH]c(=S)n(-c2ccccc2F)c(O)c1C=Nc1ccc(N2CCOCC2)cc1	7	26	-127	i	31
SMILES	eIF4E 4G PPI	eIF4H inh	MLLE-PAM2 inh	PABP FP inh	EBV gp42 inh
O=C1NCN(c2ccccc2)C12CCN(C(c1cccc3ccccc13)c1nnnn1-c1ccc3c(c1)OCCO3)CC2 (configuration not stated)	.	.	1	.	.
c1ccc(P(c2ccccc2)c2ccccn2)cc1	-2	-3	39*	i	-6
Cc1ccccc1-n1c(O)c(/C=N/NC(=O)c2ccncc2)c(=O)[nH]c1=O	2	28	0	i	-27
Cn1cccc1/C=C1\C(=O)NC(=O)N(Cc2ccccc2)C1=O	-6	?	-16	+	-10
O=C1C=C(N2CC2)c2ccccc2C1=O	.	.	35	.	.
CCN(CC)c1ccc(/C=C2\C(=O)NC(=O)N(Cc3ccco3)C2=O)cc1	4	?	-151	i	-112
COc1ccc(CN2C(=O)NC(=O)/C(=C/c3ccc(OC)c(OC)c3OC)C2=O)cc1	2	69*	0	i	-12
N#CC(C#N)=Cc1ccc(-c2ccccc2F)o1	-5	42	74	i	101*
COc1ccc(CN2C(=O)NC(=O)/C(=C/c3cc(OC)c(OC)c(OC)c3)C2=O)cc1	-2	?	19	+	-26
CN(C)P(=O)(CCl)Nc1ccccc1 (configuration not stated)	3	96*	10	+	-1
O=c1cc(C(F)(F)F)c2cc3c4c(c2o1)CCCN4CCC3	-1	?	i	+	150*
COc1ccc(CN2C(=O)NC(=O)/C(=C/c3ccoc3)C2=O)cc1	13	?	-104	?	-2
CC1=CC(=O)NP(=O)(Oc2ccc3ccccc3c2)N1 (configuration not stated)	81*	-7	11	i	-24
Oc1ccc2c3c1OC1c4oc5ccccc5c4C[C@@]4(O)[C@@H](C2)N(CC2CC2)CC[C@]314 (some centres not stated)	.	.	3	.	.
CN1C(=O)NC(=O)/C(=C\c2ccc([N+](=O)[O-])o2)C1=O	13	95	12	i	-4
O=C1NC(=O)C(CCc2ccncc2)(Cc2ccc3c(c2)OCO3)C(=O)N1CCc1ccccc1 (configuration not stated)	0	-2	3	i	9
COc1ccc(/C=C2\C(=O)NC(=O)N(CCC3=CCCCC3)C2=O)c(OC)c1	3	?	-8	i	-10
Cc1ccc(-c2nn(Cc3ccccc3)cc2C(=O)O)cc1	96*	-6	5	i	1
O=C1NC(=O)C(=Cc2csc3ccccc23)C(=O)N1	7	38	41*	i	-19
Cn1cc(C=C2C(=O)NC(=O)NC2=O)c2ccccc21	.	?	i	?	.
O=c1[nH]c(=O)n(-c2cccc3ccccc23)c(O)c1/C=N/N1CCCCC1c1cccnc1 (configuration not stated)	2	89*	-122	+	-57
O=c1[nH]c(=S)n(-c2ccc(Br)cc2)c(O)c1C=Nc1ccc(N2CCOCC2)cc1	4	14	108	i	86*
COCCCNC(=O)c1c(NC(=O)c2ccccc2Cl)n(Cc2ccccc2)c2nc3ccccc3nc12	-2	42*	-12	i	-2
COc1ccc(-c2[nH]ncc2CNC(C)Cc2cccc(C)n2)cc1F (configuration not stated)	3	7	5	i	-5
Cn1cc(C(=O)N2CCCCC2)c2ccccc21	-4	4	-6	i	-9
C=Cn1ccnc1P(=S)(c1ccc(Cl)cc1)c1nccn1C=C	-1	-7	9	i	5
Cc1cc(NC(=O)C(Cl)(Cl)Cl)no1	4	-3	-22	i	-12
N#CC(C#N)=Cc1ccc(-c2ccccc2)o1	-2	?	.	i	-68

Source: PubChem (several laboratories)
